# Source: PubChem (several laboratories)
# The list is not random: actives were taken first. Their share in the collection is about 5.4%.
# AHR act: AHR activators, primary screen, cell-based, luminescence, luciferase reporter, human. 320,000 tested, 2.5% active. Aryl hydrocarbon receptor (Homo sapiens), P35869. activation, % at 5 µM. AHR-responsive luciferase reporter cells; in the data active means activation above about 47%;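 further: 0% = vehicle wells and 100% = reference agonist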
# Target sequence (P35869 whole entry, looked up): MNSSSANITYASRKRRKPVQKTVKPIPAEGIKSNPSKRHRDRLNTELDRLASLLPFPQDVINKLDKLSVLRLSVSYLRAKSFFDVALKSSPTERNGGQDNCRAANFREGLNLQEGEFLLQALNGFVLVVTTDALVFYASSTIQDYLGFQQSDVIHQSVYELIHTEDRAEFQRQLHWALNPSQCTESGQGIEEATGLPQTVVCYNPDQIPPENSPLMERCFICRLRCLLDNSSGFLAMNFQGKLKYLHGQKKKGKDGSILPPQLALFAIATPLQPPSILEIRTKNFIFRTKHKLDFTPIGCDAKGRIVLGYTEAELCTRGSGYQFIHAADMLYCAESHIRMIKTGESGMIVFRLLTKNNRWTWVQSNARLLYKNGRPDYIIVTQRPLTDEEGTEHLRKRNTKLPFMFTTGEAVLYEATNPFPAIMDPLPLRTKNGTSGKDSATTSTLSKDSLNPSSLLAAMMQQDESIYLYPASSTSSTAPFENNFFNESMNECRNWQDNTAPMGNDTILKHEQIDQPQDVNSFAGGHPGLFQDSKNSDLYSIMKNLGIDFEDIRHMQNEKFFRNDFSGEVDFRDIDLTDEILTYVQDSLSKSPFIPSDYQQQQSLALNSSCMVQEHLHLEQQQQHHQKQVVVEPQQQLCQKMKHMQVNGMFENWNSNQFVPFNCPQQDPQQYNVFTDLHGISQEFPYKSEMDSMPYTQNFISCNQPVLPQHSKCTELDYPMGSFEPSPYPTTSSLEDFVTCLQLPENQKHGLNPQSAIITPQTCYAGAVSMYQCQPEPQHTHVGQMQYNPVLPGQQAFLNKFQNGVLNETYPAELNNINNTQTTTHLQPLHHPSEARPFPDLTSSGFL
# GAA850 FXN act: FXN promoter activators, primary screen, cell-based, luciferase luminescence, HEK293 lucGAA850 | HEK293 lucGAA850 FXN promoter luciferase reporter, 24 h; percent of 10 µM SAHA response | activation, % at 6 µM | 360,000 tested, 0.56% active | AID 540364, 2011;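 active means activation above the average of all compounds screened plus 3 SD, cutoff fixed separately per campaign, cut at about 7.5% in these data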;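 further: 0% = DMSO wells and 100% = 10 µM SAHA wells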
# HSF1 activator: HSF-1 activators, primary screen, NIH3T3-HGL cells, MG132 stress, luminescence, single point. NIH3T3-HGL HSF-1 luciferase reporter, 8 h; 100% = twice DMSO control signal. activation, % at 9 µM. 300,000 tested, 1.7% active. AID 504408, 2011;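 active means mean replicate activation of at least 50% with a set share of replicates each reaching 50%; inconclusive means only one of those two conditions met; inactive means mean below 50% and too few replicates reaching it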;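 further: 0% = median of the neutral control wells and 100% = twice that signal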
# HSF1 inh: HSF1 inhibitors in luciferase reporter cells, primary screen, cell-based, NIH3T3, luminescence | 300,000 tested, 0.77% active | NIH3T3-HGL HSE-luciferase, MG132-induced, luminescence 8 h; active compounds read low | activity change, negative = inhibition, % at 7.5 µM (by protocol);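 active means more than half of replicate wells show activity change below -50%, luminescence cut by over half; inconclusive means some wells, but at most half, below -50%; inactive means no replicate well below -50%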;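 further: luciferase reports HSF-1 transcriptional activity via heat shock element; 0% = median of DMSO wells and -100% = zero luminescence signal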
# NR0B1 inh: DAX1 (NR0B1) inhibitors, primary screen, cell-based, HEK293, Gal4-DAX1, luciferase luminescence | HEK293 Gal4-DAX1 luciferase reporter | inhibition, % at 6.75 µM | 340,000 tested, 0.99% active | AID 504766, 2011 | Nuclear receptor subfamily 0 group B member 1 (Homo sapiens), P51843;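 active means inhibition above the mean over all tested compounds plus 3 SD, cut at about 4.2% in these data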;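 further: 0% = DAX1-transfected cells with DMSO and 100% = empty-vector control cells with DMSO; inhibition shows as a rise in luminescence from relieved DAX1 repression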
# * = called active by the depositor; ? = inconclusive; · = no result shown.
SMILES,AHR act,GAA850 FXN act,HSF1 activator,HSF1 inh,NR0B1 inh
Cc1cc(NCCN2CCOCC2)n2nc(C)c(-c3ccc(Cl)cc3)c2n1,28.1,-0.3,65.0*,31.4,-0.8
N#C/C(=C\C=C\c1ccccc1[N+](=O)[O-])c1nc(-c2ccc3c(c2)OCO3)cs1,22.8,-0.2,38.6,7.5,0.3
Cc1ccc(CN2CC(C(=O)NCCCSc3ccccc3)CC2=O)cc1 (centres undefined),3.9,2.4,12.3,0.9,0.8
O=C(COC(=O)c1cccnc1Cl)Nc1cc(S(=O)(=O)N2CCCCCC2)ccc1Cl,·,0.8,·,·,-1.1
Cc1ccc(NC(=O)CCN2CCCCC2)cc1,0.6,-10.6,-67.9,-63.4*,-3.4
COc1ccc(NC(=O)Nc2nnc(-c3ccco3)s2)cc1,64.4*,5.2,25.6,13.7,2.6
COc1ccccc1CCNC(=O)CCn1nc(C)c2c(C)n(-c3ccccc3)nc2c1=O,2.9,-1.1,0.5,3.4,0.2
O=C(Nc1ccc(NC(=O)c2ccc([N+](=O)[O-])o2)cc1Cl)c1ccco1,-8.3,5.2,161.5*,120.7,-0.8
CCc1noc(C)c1C(=O)OC(C)C(=O)Nc1ccccc1OC (centres undefined),3.6,1.1,6.6,3.0,-0.6
Cc1cc(SCC(=O)O)nc2ccccc12,0.6,0.7,8.9,-4.0,-0.9
C(=C\c1ccco1)/C1=NN(c2ccccc2)C(c2ccco2)C1 (centres undefined),0.2,4.9,77.9*,52.7,1.0
CCCCN1C2CCCC1CC(NC(=O)c1ccccc1Cl)C2 (centres undefined),-1.2,3.3,-4.3,-1.2,4.7*
COc1ccc(/C=C(\NC(=O)c2ccccc2)C(=O)NCc2ccco2)cc1OC,-0.1,0.8,-6.4,0.4,4.0
O=Cc1ccc(C(=O)OCC(=O)Nc2ccc(F)cc2F)cc1,0.7,2.0,-1.1,0.5,0.3
COc1ccc2nc(N=Nc3ccc(O)c4ccccc34)sc2c1,73.0*,-0.9,-8.2,-16.5,-0.1
Cc1cnc(C(=O)Nc2ccccc2F)cn1,-2.8,2.9,9.5,0.8,1.7
CC(NC(=O)c1cccc(S(=O)(=O)N2CCc3ccccc32)c1)c1ccco1 (centres undefined),14.6,2.1,·,·,1.2
Cc1ccc(C(=O)NCCC(=O)N2CCCC2)cc1,5.0,5.7,17.9,15.2,6.1*
CCOC(=O)c1c(CN(C)C)n(C)c2ccc(OC(C)=O)cc12,1.8,-1.1,-62.7,?,-0.8
Cc1noc(NS(=O)(=O)c2ccc(N/C=C\C(=O)c3cccc4ccccc34)cc2)c1C,2.7,2.6,-9.5,-6.5,6.6*
Cc1cccc(NC(=O)CSc2ccc(-c3cccnc3)nn2)c1,50.0*,-2.0,-3.5,-4.0,1.0
COC(=O)c1c(N)c2ccccc2[nH]c1=O,8.4,2.1,0.3,-7.0,1.0
Brc1ccc(N=Cc2ccccn2)cc1,55.4*,2.0,36.5,6.1,0.5
C/C(Nc1ccc(Cl)cc1)=C1/CCOC1=O,·,1.5,·,·,0.6
CCOc1cc(/C=C2\CCCc3c2nc2ccccc2c3C(=O)O)ccc1OC,0.7,2.7,56.4*,17.9,0.0
SMILES,AHR act,GAA850 FXN act,HSF1 activator,HSF1 inh,NR0B1 inh
O=C(c1ccccc1O)N1N=C(C(F)(F)F)CC1(O)c1ccc([N+](=O)[O-])cc1 (centres undefined),8.0,0.5,-8.7,-4.9,-0.6
Cc1cc(C2=NNC(=Nc3ccccc3)SC2)c(C)n1C,3.2,7.2,·,·,5.4*
CS(=O)(=O)N1CCc2cc(C(=O)Nc3ccccc3Cl)ccc21,7.3,3.8,21.3,11.8,20.9*
COc1ccc(C(O)c2ncc(-c3cccc(C(F)(F)F)c3)[nH]2)cc1 (centres undefined),·,0.1,·,·,·
Clc1ccc(-c2nnc(-c3ccccc3)o2)c(Cl)c1,-3.8,2.9,22.6,3.9,0.8
CCc1cnc(Nc2nc(C(N)c3ccccc3Cl)cs2)nc1 (centres undefined),·,-2.6,·,·,·
Cc1ccc(C(=O)Nc2cc([N+](=O)[O-])ccc2C)cc1,16.3,4.5,37.5,16.2,-1.1
Cc1nc(NC(=O)c2ccc(F)cc2)nc2cc3c(cc12)OCO3,64.7*,0.4,6.4,-0.6,2.6
COc1ccccc1/C=C1\CCC(C2CCCC2)C1=O (centres undefined),13.5,2.9,34.7,8.9,2.6
Cc1ccccc1C(=O)Nc1nnc(CC(=O)N/N=C/c2cn(Cc3ccccc3)c3ccccc23)s1,15.1,1.8,-0.3,-3.3,-2.3
COc1ccc(OC)c(NC(=O)CSc2nc3ccccc3cc2Cc2ccccc2)c1,0.7,0.2,-65.0,-54.2*,-0.5
COc1ccc(Cl)cc1C(=O)N/N=C/c1ccc(N2CCOCC2)cc1,53.0*,1.3,-0.5,-6.7,-1.8
CCn1cc(-c2ccccc2)c(C(=O)O)c1-c1ccc(OC)cc1,58.0*,0.3,-7.7,-7.0,1.7
CCOC(=O)c1ccc(NS(=O)(=O)c2c(C)nc3sccn3c2=O)cc1,-0.8,-0.6,14.5,-4.1,0.3
CSc1ccc(/C=C/C(=O)c2ccc(O)cc2)cc1,0.0,1.6,60.2*,58.2,1.7
Cc1c(S(=O)(=O)NC2CCCCC2)c(=O)n(C)c(=O)n1C,1.3,-0.3,3.4,-1.4,1.4
N#C/C(=N\Nc1ccccc1)C(=N)N1CCCCC1,29.4,4.9,39.7,21.6,2.5
CCn1c(=O)c(C(=O)NNS(=O)(=O)c2ccc(Br)cc2)c(O)c2ccccc21,-1.9,0.9,-0.4,3.4,8.6*
CCOC(=O)c1ccc(NC(=S)N2CCN(CCNC3=CC(=O)CC(C)(C)C3)CC2)cc1,-2.6,2.4,-0.9,-7.1,0.3
C[C@H](NC(=O)c1ccco1)C(=O)Nc1cccc([N+](=O)[O-])c1,0.8,1.4,1.4,-4.3,5.3*
CCOC(=O)c1cnc2ccc(C(=O)OC)cc2c1NCCCN1CCOCC1,·,5.2,-86.5,-82.6*,0.9
Cc1cc(C(=O)N/N=C\c2cc(C(C)(C)C)ccc2O)n[nH]1,52.6*,-1.7,2.1,-2.8,-0.6
CCN(CCNCC(O)COc1ccccc1C(C)C)c1cccc(C)c1 (centres undefined),1.9,-1.9,-16.0,-6.4,-1.2
O=[N+]([O-])c1ccc(S(=O)(=O)N2CCSC2c2ccco2)cc1 (centres undefined),5.1,-1.0,50.6*,19.2,0.1
CCOC(=O)NC(=O)/C(C#N)=C\Nc1sccc1C(=O)OC,3.3,-1.2,1.9,1.3,0.8
COc1ccccc1CNC(=O)C1CCCN(c2cnccn2)C1 (centres undefined),30.4,1.4,-21.4,2.7,0.5
Cc1ccc(N2C(=O)c3ccccc3NC2(C(=O)O)c2ccccc2)cc1Cl (centres undefined),6.9,4.4,23.6,25.5,4.8*
COc1cccc(NC(=O)c2ccnc(N3CCC(C(=O)NCc4ccccc4OC)CC3)c2)c1,1.0,3.6,111.2*,66.3,1.1
Nc1ccc(C#Cc2c(-c3ccsc3)oc3ccc(N4CCOCC4)cc23)cc1,70.3*,6.1,-19.2,-9.7,-0.7
